Experimental data published in article PMC7862700, “An all-to-all approach to the identification of sequence-specific readers for epigenetic DNA modifications on cytosine”.

Assays:
Experiment in all cases: DAPPL (digital affinity profiling via proximity ligation, sequencing); 10 mM Tris-HCl pH 7.5, 50 mM NaCl, 1 mM DTT, 4% glycerol, room temperature, 30 min; GST-TFs on glutathione beads, 16-mer random dsDNA library, 0.1% formaldehyde crosslink after washing; high values mean tight binding
Conditions in all cases: protein: recombinant; tags: N-terminal GST; dsDNA, one strand shown
[1] = target: T1, FLI1 (Homo sapiens, UniProt Q01543 1-452)
T1 sequence: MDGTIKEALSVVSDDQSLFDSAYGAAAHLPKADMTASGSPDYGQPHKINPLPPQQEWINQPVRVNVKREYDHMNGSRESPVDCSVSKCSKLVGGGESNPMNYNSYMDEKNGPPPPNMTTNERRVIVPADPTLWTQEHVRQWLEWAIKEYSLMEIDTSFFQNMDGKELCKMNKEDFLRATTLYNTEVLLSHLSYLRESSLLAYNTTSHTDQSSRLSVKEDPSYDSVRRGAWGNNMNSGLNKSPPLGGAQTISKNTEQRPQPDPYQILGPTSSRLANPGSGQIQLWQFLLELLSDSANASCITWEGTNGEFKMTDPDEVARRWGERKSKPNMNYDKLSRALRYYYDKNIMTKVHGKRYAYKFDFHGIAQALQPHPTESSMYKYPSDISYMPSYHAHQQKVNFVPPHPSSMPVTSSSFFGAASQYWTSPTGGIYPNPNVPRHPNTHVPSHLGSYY
Summary of the method: (§1)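 In yeast, human transcription factors were expressed with a GST fusion, then pulled down on glutathione beads and given DNA barcodes. Pooled with a tag-only sample, they were exposed to 200 nmole of a 16-mer random double-stranded DNA library (Tris/NaCl/DTT/glycerol buffer, room temperature, 30 min), washed, crosslinked with 0.1% formaldehyde, proximity-ligated using BsaI/T4 ligase for 1 h at 37 °C, PCR-amplified and read on an Illumina NextSeq500. Each hexamer's frequency of reads for a factor, divided by the matching frequency for the tag-only sample, gives the binding signal.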

[2] = target: T2, ERG (Homo sapiens, UniProt P11308 1-479)
T2 sequence: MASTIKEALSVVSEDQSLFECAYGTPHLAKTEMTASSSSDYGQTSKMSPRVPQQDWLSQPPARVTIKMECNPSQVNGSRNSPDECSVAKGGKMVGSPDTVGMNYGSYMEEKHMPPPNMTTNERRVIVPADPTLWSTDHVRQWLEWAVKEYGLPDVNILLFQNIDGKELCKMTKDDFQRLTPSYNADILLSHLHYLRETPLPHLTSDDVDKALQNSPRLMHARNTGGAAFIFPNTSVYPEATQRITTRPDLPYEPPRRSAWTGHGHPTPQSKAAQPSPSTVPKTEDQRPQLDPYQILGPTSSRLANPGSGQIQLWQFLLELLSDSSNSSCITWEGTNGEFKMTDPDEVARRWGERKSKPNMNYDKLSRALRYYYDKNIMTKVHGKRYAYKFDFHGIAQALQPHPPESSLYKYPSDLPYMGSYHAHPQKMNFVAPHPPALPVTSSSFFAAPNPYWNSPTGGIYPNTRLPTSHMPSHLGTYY
Summary of the method: as §1

[3] = target: T3, EHF (Homo sapiens, UniProt Q9NZC4 1-300)
T3 sequence: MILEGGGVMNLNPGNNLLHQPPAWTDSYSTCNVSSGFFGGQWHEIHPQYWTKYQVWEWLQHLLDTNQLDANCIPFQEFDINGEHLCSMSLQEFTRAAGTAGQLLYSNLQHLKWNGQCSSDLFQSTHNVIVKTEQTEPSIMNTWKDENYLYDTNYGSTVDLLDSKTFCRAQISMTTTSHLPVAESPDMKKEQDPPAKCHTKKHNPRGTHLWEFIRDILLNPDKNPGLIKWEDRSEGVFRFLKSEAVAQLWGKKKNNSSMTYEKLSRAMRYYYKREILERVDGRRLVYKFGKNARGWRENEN
Summary of the method: as §1

[4] = target: SPIB (Homo sapiens, UniProt Q01892 1-262)
Summary of the method: as §1

[5] = target: T4, ELF3 (Homo sapiens, UniProt P78545 1-371)
T4 sequence: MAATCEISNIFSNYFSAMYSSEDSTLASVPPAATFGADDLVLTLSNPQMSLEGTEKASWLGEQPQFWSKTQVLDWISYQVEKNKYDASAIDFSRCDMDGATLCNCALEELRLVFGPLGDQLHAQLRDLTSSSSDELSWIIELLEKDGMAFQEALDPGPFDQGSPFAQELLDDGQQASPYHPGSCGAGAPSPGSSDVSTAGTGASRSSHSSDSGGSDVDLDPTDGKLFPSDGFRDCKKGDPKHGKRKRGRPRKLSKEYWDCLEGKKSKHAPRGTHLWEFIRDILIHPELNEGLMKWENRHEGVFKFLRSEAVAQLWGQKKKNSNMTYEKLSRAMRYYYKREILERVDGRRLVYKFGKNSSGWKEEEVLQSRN
Summary of the method: as §1

[6] = target: ETV1 (Homo sapiens, UniProt P50549 1-477)
Summary of the method: as §1

[7] = target: T5, ELK4 (Homo sapiens, UniProt P28324-2 1-405)
T5 sequence: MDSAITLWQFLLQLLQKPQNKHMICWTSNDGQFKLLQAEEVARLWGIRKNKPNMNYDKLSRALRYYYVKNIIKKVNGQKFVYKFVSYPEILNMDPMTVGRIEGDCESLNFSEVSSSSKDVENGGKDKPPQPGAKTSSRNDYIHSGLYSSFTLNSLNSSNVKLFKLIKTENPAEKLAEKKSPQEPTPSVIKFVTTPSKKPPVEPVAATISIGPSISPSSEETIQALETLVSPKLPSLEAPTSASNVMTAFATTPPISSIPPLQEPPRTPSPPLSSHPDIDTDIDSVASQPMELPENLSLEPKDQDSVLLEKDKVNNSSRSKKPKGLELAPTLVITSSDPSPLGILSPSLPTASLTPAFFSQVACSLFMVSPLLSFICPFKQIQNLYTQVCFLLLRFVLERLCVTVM
Summary of the method: as §1

[8] = target: T6, ETV2 (Homo sapiens, UniProt O00321 1-342)
T6 sequence: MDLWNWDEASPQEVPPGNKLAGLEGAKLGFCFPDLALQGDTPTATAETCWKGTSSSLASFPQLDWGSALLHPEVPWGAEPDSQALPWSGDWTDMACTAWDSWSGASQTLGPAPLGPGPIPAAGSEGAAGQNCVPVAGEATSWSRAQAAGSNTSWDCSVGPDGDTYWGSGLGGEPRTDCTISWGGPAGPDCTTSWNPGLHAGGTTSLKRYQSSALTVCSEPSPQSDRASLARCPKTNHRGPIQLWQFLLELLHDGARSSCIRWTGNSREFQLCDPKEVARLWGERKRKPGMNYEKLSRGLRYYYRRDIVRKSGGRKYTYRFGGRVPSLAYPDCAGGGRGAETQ
Summary of the method: as §1

[9] = target: T7, ERF (Homo sapiens, UniProt P50548 1-548)
T7 sequence: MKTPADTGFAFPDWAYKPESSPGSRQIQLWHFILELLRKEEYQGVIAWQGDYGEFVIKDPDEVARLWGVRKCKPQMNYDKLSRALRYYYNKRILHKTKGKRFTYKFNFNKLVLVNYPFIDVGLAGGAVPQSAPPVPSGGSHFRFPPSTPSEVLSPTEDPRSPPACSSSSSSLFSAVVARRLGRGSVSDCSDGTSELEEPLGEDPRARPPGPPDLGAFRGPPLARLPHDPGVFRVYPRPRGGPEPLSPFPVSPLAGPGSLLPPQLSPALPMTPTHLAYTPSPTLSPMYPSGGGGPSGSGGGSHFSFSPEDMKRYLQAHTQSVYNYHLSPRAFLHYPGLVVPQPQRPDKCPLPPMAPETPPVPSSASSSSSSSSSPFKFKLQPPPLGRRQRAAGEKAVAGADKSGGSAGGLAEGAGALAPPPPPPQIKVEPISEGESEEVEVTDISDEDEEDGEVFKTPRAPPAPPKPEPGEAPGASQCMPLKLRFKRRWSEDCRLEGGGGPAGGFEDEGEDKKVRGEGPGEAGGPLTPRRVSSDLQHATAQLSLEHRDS
Summary of the method: as §1

[10] = target: T8, ETV3L (Homo sapiens, UniProt Q6ZN32 1-361)
T8 sequence: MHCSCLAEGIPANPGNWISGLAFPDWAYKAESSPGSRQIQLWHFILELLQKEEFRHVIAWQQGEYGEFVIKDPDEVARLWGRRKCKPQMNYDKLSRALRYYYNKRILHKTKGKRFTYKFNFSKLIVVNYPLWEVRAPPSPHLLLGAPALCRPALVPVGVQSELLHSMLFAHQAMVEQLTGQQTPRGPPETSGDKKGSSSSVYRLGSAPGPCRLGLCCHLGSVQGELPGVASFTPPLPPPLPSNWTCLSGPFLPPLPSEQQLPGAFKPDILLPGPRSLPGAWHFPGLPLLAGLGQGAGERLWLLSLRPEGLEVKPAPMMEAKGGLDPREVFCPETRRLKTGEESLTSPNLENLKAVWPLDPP
Summary of the method: as §1

[11] = target: T9, SPDEF (Homo sapiens, UniProt O95238 1-335)
T9 sequence: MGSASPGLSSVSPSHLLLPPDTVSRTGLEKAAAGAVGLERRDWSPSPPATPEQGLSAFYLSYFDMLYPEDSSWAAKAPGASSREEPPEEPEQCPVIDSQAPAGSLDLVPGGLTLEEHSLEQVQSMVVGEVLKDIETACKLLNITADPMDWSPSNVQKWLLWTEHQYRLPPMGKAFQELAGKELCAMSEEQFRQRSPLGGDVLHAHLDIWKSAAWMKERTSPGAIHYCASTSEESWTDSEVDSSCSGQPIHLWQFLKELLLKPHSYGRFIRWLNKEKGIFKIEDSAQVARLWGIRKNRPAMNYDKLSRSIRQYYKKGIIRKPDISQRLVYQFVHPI
Summary of the method: as §1

Sequence of ETV1 (P50549 whole entry): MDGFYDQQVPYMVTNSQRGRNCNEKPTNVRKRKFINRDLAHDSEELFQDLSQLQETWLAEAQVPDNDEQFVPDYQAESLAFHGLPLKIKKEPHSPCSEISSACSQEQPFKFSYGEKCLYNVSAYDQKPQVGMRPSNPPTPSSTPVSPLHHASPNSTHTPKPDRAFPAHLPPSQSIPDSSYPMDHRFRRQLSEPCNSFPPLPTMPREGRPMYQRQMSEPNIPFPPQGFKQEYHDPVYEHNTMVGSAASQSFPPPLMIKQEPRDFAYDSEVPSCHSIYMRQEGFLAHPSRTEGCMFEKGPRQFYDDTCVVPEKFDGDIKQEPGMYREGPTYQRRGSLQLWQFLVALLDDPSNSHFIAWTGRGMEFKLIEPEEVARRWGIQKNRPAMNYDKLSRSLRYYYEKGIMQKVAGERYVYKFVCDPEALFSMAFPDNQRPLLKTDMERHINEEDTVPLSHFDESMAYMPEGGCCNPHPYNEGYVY
Sequence of SPIB (Q01892 whole entry): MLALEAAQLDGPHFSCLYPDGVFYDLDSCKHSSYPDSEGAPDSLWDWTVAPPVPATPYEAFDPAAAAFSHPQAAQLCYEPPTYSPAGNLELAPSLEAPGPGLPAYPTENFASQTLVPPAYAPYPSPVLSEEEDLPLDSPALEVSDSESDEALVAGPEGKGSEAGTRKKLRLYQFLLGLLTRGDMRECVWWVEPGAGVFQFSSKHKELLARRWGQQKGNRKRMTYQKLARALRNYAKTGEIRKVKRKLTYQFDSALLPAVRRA

| Sequence | binding signal [1] | binding signal [2] | binding signal [3] | binding signal [4] | binding signal [5] | binding signal [6] | binding signal [7] | binding signal [8] | binding signal [9] | binding signal [10] | binding signal [11] |
| --- | --- | --- | --- | --- | --- | --- | --- | --- | --- | --- | --- |
| ACGTCA | 1.01 fold enrichment (6-mer frequency, TF over GST control) | 1.01 fold enrichment (6-mer frequency, TF over GST control) | 1.01 fold enrichment (6-mer frequency, TF over GST control) | 1.09 fold enrichment (6-mer frequency, TF over GST control) | 1.03 fold enrichment (6-mer frequency, TF over GST control) | 1.05 fold enrichment (6-mer frequency, TF over GST control) |  |  |  |  |  |
| TCGTTG | 1.01 fold enrichment (6-mer frequency, TF over GST control) |  |  |  | 1.07 fold enrichment (6-mer frequency, TF over GST control) | 1.02 fold enrichment (6-mer frequency, TF over GST control) | 1.1 fold enrichment (6-mer frequency, TF over GST control) | 1.19 fold enrichment (6-mer frequency, TF over GST control) | 1.03 fold enrichment (6-mer frequency, TF over GST control) | 1.1 fold enrichment (6-mer frequency, TF over GST control) | 1.01 fold enrichment (6-mer frequency, TF over GST control) |
